Shown are actives, neighbours in structure and some others; about 10% of the full set was active somewhere.
VP16 counter = VP16 counterscreen qHTS for inhibitors of ROR gamma transcriptional activity | Drosophila S2 Gal4-VP16 UAS-luciferase, luminescence, 20 h | Potency, µM (titrated, usually from 53.6 µM), most hits filed as inhibitors | 310,000 compounds, 3.5% hits;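 further: Gal4-VP16 expression switched on by copper sulfate through the metallothionein promoter; nearly all actives have a fitted effect of over 50% in size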
SW480 rereplic = A quantitative high throughput screen for small molecules that induce DNA re-replication in SW480 colon adenocarcinoma cells; 340,000 compounds, 1.8% hits; AID 624297, 2012; SW480 DNA re-replication, Hoechst DNA content imaging, 48 h; Potency, µM (doses to about 46.1 µM), hits mostly activators; further: nearly all actives have a fitted effect of over 55% in size
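Image-based DNA-content assay: after two days of treatment, nuclei were labelled with the DNA dye Hoechst and imaged, and hits were compounds raising the count of nuclei showing high fluorescence intensity.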
MCF10A rereplic = A quantitative high throughput screen for small molecules that induce DNA re-replication in MCF 10a normal breast cells; MCF 10A DNA re-replication, Hoechst nuclear intensity, 48 h; Potency, µM (series often up to 46.1 µM), most hits filed as activators; 350,000 compounds, 2.9% hits; AID 624296, 2012; further: nearly all actives have a fitted effect of over 50% in size
RORgamma inh = qHTS for inhibitors of ROR gamma transcriptional activity; Drosophila S2 Gal4-RORgamma UAS-luciferase reporter, 20 h; Potency, µM (top dose mostly 53.6 µM), actives largely listed as inhibitors; 310,000 compounds, 5.4% hits; further: nearly all actives have a fitted effect of over 60% in size
Target sequence (P51450 whole entry, looked up, the tested form may be a part): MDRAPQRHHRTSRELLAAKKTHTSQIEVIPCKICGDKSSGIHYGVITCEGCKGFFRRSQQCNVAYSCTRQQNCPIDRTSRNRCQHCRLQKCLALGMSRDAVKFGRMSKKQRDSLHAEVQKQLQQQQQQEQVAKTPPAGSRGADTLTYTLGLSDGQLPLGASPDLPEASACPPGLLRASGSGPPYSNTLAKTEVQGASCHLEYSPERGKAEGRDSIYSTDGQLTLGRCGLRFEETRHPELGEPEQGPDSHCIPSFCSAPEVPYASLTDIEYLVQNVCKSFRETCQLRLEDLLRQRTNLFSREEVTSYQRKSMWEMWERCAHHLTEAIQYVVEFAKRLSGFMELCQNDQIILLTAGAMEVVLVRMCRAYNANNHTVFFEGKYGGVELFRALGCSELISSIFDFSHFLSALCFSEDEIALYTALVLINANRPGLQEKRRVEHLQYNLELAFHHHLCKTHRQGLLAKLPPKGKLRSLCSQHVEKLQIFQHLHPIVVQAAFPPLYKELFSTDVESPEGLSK
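In this cell-based reporter format, copper sulfate (700 uM final) drives Gal4–ROR gamma fusion expression from a metallothionein promoter in Drosophila Schneider cells; compounds preincubated 1 hr, reporter read after 20 hr at ambient temperature.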
KB-3-1 cytotox = qHTS assay for MDR1-selective chemotherapeutics: Primary screen using the parental adenocarcinoma cell KB-3-1; 400,000 compounds, 1.4% hits; KB-3-1 viability, CellTiter-Glo ATP luminescence, 72 h; Potency, µM (titrated, usually from 46.1 µM), most hits filed as cytotoxic; further: nearly all actives have a fitted effect of over 60% in size
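Here the drug-naive KB-3-1 line serves as comparator for MDR sub-line selectivity; cells received compound titrations, 72 h at 37 °C, then CellTiter-Glo readout.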
KB-V1 cytotox = qHTS assay for MDR1-selective chemotherapeutics: Primary screen using the drug-selected MDR subline cells KB-V1 | AID 1347076, 2019 | 400,000 compounds, 3.4% hits | Potency, µM (highest dose often 46.1 µM), actives largely listed as cytotoxic | KB-V1 MDR cells viability, CellTiter-Glo, 72 h; further: nearly all actives have a fitted effect of over 60% in size
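Compound-treated KB-V1 multidrug-resistant cells, 72 h, 37 degrees C; viability by CellTiter-Glo. Fitted qHTS curves give the values.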
A number is an active result; [ ] = dose if it differs, or a comment. The call rests on the fitted dose curve; in most records, active means well fitted curve in the direction sought with a large enough effect; inconclusive means small, poorly fitted or top-dose-only effect, or another doubt; inactive means no such curve, though single readings can be large; an effect the other way counts as inactive or inconclusive.

Results for COc1ccc([N+](=O)[O-])cc1NC(=O)C(C)OC(=O)/C=C/c1ccco1 (stereo not given) ?
VP16 counter: inactive; SW480 rereplic: inactive; MCF10A rereplic: inactive; RORgamma inh: inconclusive; KB-3-1 cytotox: inactive; KB-V1 cytotox: inconclusive

What do the screens show for `CC1(C(=O)O)CCN1C(=O)COc1ccc(Cl)cc1` (stereo not given)?
KB-3-1 cytotox: inactive; KB-V1 cytotox: inactive

Results for CN(Cc1ccc(F)cc1)S(=O)(=O)c1nnc(NC(=O)c2ccc(F)cc2)s1 ?
KB-3-1 cytotox: inconclusive; KB-V1 cytotox: inactive

What do the screens show for `CCSc1nnc(NC(=O)c2csc3c2CCC(C)C3)s1` (stereo not given)?
VP16 counter: inactive; SW480 rereplic: inactive; MCF10A rereplic: inactive; RORgamma inh: inactive; KB-3-1 cytotox: inactive; KB-V1 cytotox: inactive

How did CCOC(=O)N1CCN(Cc2nc3cc(NC(=O)C(C)C)ccc3n2C)CC1 do in these assays?
VP16 counter: inactive; SW480 rereplic: inactive; MCF10A rereplic: inactive; RORgamma inh: inactive; KB-3-1 cytotox: inactive; KB-V1 cytotox: inactive

What do the screens show for `O=C(CCSc1ccccc1)Nc1ncccn1`?
VP16 counter: inactive[0.365 µM]; SW480 rereplic: inactive; MCF10A rereplic: 20.6µM; RORgamma inh: inactive; KB-3-1 cytotox: inactive; KB-V1 cytotox: inactive

How did COc1ccc(-c2nc3cc(C)ccn3c2NCc2ccc3c(c2)OCO3)cc1 do in these assays?
VP16 counter: inconclusive; SW480 rereplic: inactive; MCF10A rereplic: inactive; RORgamma inh: 7.08µM; KB-3-1 cytotox: inactive; KB-V1 cytotox: inactive

What do the screens show for `O=C(CCSc1ccccc1)Nc1nccs1`?
VP16 counter: inactive; SW480 rereplic: inactive; MCF10A rereplic: inactive; RORgamma inh: inactive; KB-3-1 cytotox: inactive; KB-V1 cytotox: inactive

Results for CCOc1ccc2nc(NC(=O)Nc3cccs3)sc2c1 ?
VP16 counter: inactive; SW480 rereplic: inactive; MCF10A rereplic: inactive; RORgamma inh: inactive; KB-3-1 cytotox: inactive; KB-V1 cytotox: inactive

How did COC(=O)Cn1c(CN2CCN(c3ccc(F)cc3)CC2)nc2c1c(=O)n(C)c(=O)n2C do in these assays?
VP16 counter: 2.82µM; SW480 rereplic: inactive; MCF10A rereplic: inactive; RORgamma inh: inactive; KB-3-1 cytotox: inconclusive; KB-V1 cytotox: inactive

Results for CN(C)c1ccc(C(CNS(=O)(=O)c2ccc(Cl)cc2)N2CCCC2)cc1 (stereo not given) ?
KB-3-1 cytotox: inactive; KB-V1 cytotox: inactive

How did Nc1c(C(=O)NCCN2CCOCC2)c2nc3ccccc3nc2n1CCc1ccccc1F do in these assays?
VP16 counter: inconclusive; SW480 rereplic: inactive; MCF10A rereplic: inactive; RORgamma inh: inactive; KB-3-1 cytotox: inactive; KB-V1 cytotox: inactive

What do the screens show for `Cc1ccnc(NC(=S)NC(=O)/C=C/c2ccccc2)c1`?
VP16 counter: inconclusive; SW480 rereplic: inactive; MCF10A rereplic: inactive; RORgamma inh: 2.8µM; KB-3-1 cytotox: inactive; KB-V1 cytotox: inactive

Results for COc1cccc(Cn2c(=S)[nH]c3ccc(N4CCOCC4)cc3c2=O)c1 ?
VP16 counter: 6.31µM; SW480 rereplic: inconclusive; MCF10A rereplic: inconclusive; RORgamma inh: 2.82µM; KB-3-1 cytotox: inactive; KB-V1 cytotox: 3.66µM

How did Nc1c(C(=O)Nc2cccc(Cl)c2Cl)sc2nc(-c3cccnc3)ccc12 do in these assays?
VP16 counter: inactive; SW480 rereplic: 9.2µM; MCF10A rereplic: 5.2µM; RORgamma inh: inconclusive; KB-3-1 cytotox: inactive; KB-V1 cytotox: inactive

Results for O=C(NC(=S)Nc1ccc(-c2ccccc2)cc1)c1ccccc1 ?
SW480 rereplic: inactive; MCF10A rereplic: inactive; KB-3-1 cytotox: inactive; KB-V1 cytotox: inactive

How did Fc1ccc(/C=N/NC(=S)Nc2ccc(Cl)cc2Cl)cc1 do in these assays?
VP16 counter: inconclusive; SW480 rereplic: inconclusive; MCF10A rereplic: inactive; RORgamma inh: inconclusive; KB-3-1 cytotox: 5.2µM; KB-V1 cytotox: inconclusive
